The source made the active and inactive calls. Unless noted, how the calls were made is not given here.

Sequence of L-lactate dehydrogenase (Plasmodium falciparum (isolate CDC / Honduras)) (Q27743 whole entry, looked up): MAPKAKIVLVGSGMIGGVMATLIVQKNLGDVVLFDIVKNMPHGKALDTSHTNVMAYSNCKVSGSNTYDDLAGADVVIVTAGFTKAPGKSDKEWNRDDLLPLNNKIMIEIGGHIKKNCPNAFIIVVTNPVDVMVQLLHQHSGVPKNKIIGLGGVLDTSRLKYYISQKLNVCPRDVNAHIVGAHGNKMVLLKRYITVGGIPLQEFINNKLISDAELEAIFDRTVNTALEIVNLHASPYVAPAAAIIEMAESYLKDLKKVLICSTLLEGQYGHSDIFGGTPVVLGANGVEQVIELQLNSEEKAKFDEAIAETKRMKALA

Test system in one test: not listed separately
The test is described as follows: human hepatoma cell viability loss – ATP luminescence, cytotoxicity control for P. falciparum antimalarial project, primary screen (AID 2303;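 active means inhibition above 50%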;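 further: 0% = DMSO wells and 100% = digitonin-killed cells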). The note with it: HepG2 viability, 24-48 h, at 10 µM, active compounds read high.
A word on the inhibition: it is the relative decrease from the control value, in per cent. On to `CN1CCc2cc(Br)c(O)cc2C1Cc1ccccc1Cl` (stereo not drawn), for which the inhibition is 2% (inactive).
Regarding `OC1CCC(Nc2ccc3ncc(-c4ccc5ccccc5c4)n3n2)CC1` (stereo not drawn), the inhibition was 52% (active).
Regarding `COc1ccc(Nc2cc(C)c3cc(NC(=O)c4ccncc4)ccc3n2)cc1`, the inhibition was 0% (inactive).

The next test concerns the target L-lactate dehydrogenase (Plasmodium falciparum (isolate CDC / Honduras)) (UniProt Q27743). As to the kind of experiment: PfLDH activity inhibition – cell lysate, 3D7 strain, counter-screen for P. falciparum growth inhibition project (AID 2304).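 Further: 0% = vehicle and 100% = reference inhibitor.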 The note with it: P. falciparum 3D7 crude extract, LDH APAD/NBT absorbance; at 2 µM; active compounds read high.
In the case of `N#Cc1ccc(-c2ccc(C(=O)NCCCCN3CCC(c4nc5ccccc5[nH]4)CC3)cc2)cc1`, the inhibition was 4% (inactive).
On the same count and under the same terms, for `c1cncc(CCNCc2ccc(-c3ccc(CNC4Cc5ccccc5C4)cc3)cc2)c1` the value was 1% (inactive); for `O=C(Nc1ccc(Cl)cc1)Nc1cccc(-c2cccc(-c3nc4ccccc4[nH]3)c2)c1`, 0% (inactive); for `Cc1cccc2[nH]c(-c3ccc(-c4ccc(CN5CCN(C6CCN(C)CC6)CC5)cc4)cc3)nc12`, -5% (inactive).
For `CN(C)CCN(C)Cc1ccc(-c2cccc(NC(=O)c3ccc(Cl)cc3)c2)cc1`, the inhibition is -5% (inactive).
`O=C(Nc1cccc(-c2ccc(NCCCN3CCCC3)nc2)c1)c1ccccc1`: the inhibition was 4% (inactive).
Same read-out and setting: for `Cc1nnsc1C(=O)Nc1cccc(-c2cccc(-c3nc4ccc(F)cc4[nH]3)c2)c1` the value was 3% (inactive); for `COc1ccc2nccc([C@@H](O)CN3CCC(NCC(=O)Nc4cc(F)cc(F)c4)CC3)c2n1`, -8% (inactive); for `Cc1cc(N2CCCCC2)nc2ccc(NC(=O)c3cccc([N+](=O)[O-])c3)cc12`, 2% (inactive).
The same measure, in the same setting: for `O=S(=O)(c1cc(Cl)sc1Cl)N(CCC(O)(C(F)(F)F)C(F)(F)F)Cc1cccc(O)c1` the value was 5% (inactive); for `CC(=O)Nc1cc(C(=O)Nc2cccc(-c3cccc(-c4nc5ccc(C(F)(F)F)cc5[nH]4)c3)c2)ccc1C`, -4% (inactive).
The same measure, in the same setting: for `COC(=O)c1ccc(C2OC3(C(=O)c4ccccc4C3=O)C(OC)=C2Cl)cc1C(C)=O` (stereo not drawn) the value was -2% (inactive); for `Cc1ccc(S(=O)(=O)N2CCN(C(=O)c3cc(-c4cccs4)[nH]n3)CC2)c(C)c1`, -1% (inactive).
Turning to `O=C(NCCCN1CCOCC1)c1csc(Nc2ccc(Cl)c(Cl)c2)n1`, the inhibition is 2% (inactive).
The same measure, in the same setting: in the case of `CCCc1cc(Cc2cnc(N)nc2N)ccc1OCCCCCC(=O)OCC` it was 0% (inactive); in that of `CC(=NNC(=S)Nc1ccccc1Cl)c1ccccn1`, 6% (inactive); in that of `O=C(Cn1c(CCc2cccc(F)c2F)nc(=O)c2cccnc21)N(Cc1ccc(-c2ccc(C(F)(F)F)cc2)cc1)C1CCN(C2CCOCC2)CC1`, 1% (inactive).
In the case of `CCn1c(-c2ccccc2)cc2nnc3ccccc3c21`, the inhibition is 5% (inactive).
In the case of `CCCc1ccc(S(=O)(=O)NC2CCN(c3ccnc(Nc4ccc(OC)cc4)n3)C2)cc1` (stereo not drawn), the inhibition was 0% (inactive).
Still for that read-out and setting: for `O=C(C=Cc1cccs1)Nc1ccc(-c2nc3ccccc3[nH]2)cc1` the value was 4% (inactive); for `O=C(CC1SC(N2N=C(c3cccs3)CC2c2ccccc2)=NC1=O)Nc1ccc(Cl)cc1` (stereo not drawn), 2% (inactive).
Turning to `O=C(NCc1ccc(Cl)c(Cl)c1)c1ccc(-c2nc3ccc(Cl)cc3[nH]2)cc1`, the inhibition was -6% (inactive).
As to `C=C[C@H]1CN(CCCCCCC)CC[C@H]1CC(=O)Nc1cnnc2ccc(OC)cc12`, the inhibition is 3% (inactive).
For the compound `O=C(Cc1ccc(NC(=O)c2ccc(O)c(-c3ccc(Cl)c(Cl)c3)c2)cc1)NCCc1ccc(Cl)c(Cl)c1`, the inhibition was 2% (inactive).
Still for that read-out and setting: in the case of `COc1cc2c(c(Cl)c1OC)CCN(Cc1ccccc1)CC2c1ccc(C(N)=O)cc1` (stereo not drawn) it was -5% (inactive); in that of `Clc1cnc2ccc3c(c2c1CCN1CCC(NCc2cc4c(cn2)OCCO4)CC1)OCCO3`, -2% (inactive).
The same measure, in the same setting: in the case of `Cc1cccc2[nH]c(-c3cccc(-c4ccc(CNCCCN5CCCC5=O)cc4)c3)nc12` it was 2% (inactive).
`Cc1nc2nc(N)nc(N)c2c(C)c1Cc1ccccc1`: the inhibition is 3% (inactive).
Take `CC(C)(C)c1ccc(C(=O)Nc2cccc(Nc3c(C(=O)NCc4cccc(C(F)(F)F)c4)cnc4c(O)cccc34)c2)cc1`: the inhibition is 1% (inactive).
`NCCCNc1nccc(N2CCc3ncnc(Nc4ccc(OCc5cccc(F)c5)c(Cl)c4)c3C2)n1`: the inhibition was 0% (inactive).
The same measure, in the same setting: in the case of `COc1cc2nc(N3CCC(CNC(=O)c4cccc5cccnc45)CC3)nc(N)c2cc1OC` it was -2% (inactive); in that of `S=C(Nc1cccc(Cl)c1)NC1CCN(c2ccnc3cc(Cl)ccc23)C1` (stereo not drawn), -3% (inactive).
On the same count and under the same terms, in the case of `Cc1cccc2[nH]c(-c3cccc(-c4ccc(NC(=O)C(=O)c5cccn5C)cc4)c3)nc12` it was -1% (inactive); in that of `Cc1cc(N[C@@H](Cc2ccccc2)C(=O)NCc2cccc(F)c2)nc(Nc2ccccc2)n1`, 5% (inactive).
On the same count and under the same terms, in the case of `CN1CCCN(Cc2ccc(-c3ccc(NC(=O)c4cccc(Cl)c4)cc3)cc2)CC1` it was 2% (inactive); in that of `CCS(=O)(=O)c1ccc(-c2cnc3[nH]cc(-c4ccc(N)cc4)c3c2)cc1`, -5% (inactive); in that of `CC(C)c1ccc(OCC(O)CN(CCN2CCOCC2)C(=O)Nc2ccc(Br)cc2)cc1` (stereo not drawn), -2% (inactive).
Turning to `CN1CCc2cc(Br)c(O)cc2C1Cc1ccccc1Cl` (stereo not drawn), the inhibition was -2% (inactive).
Still for that read-out and setting: in the case of `OC1CCC(Nc2ccc3ncc(-c4ccc5ccccc5c4)n3n2)CC1` (stereo not drawn) it was 3% (inactive); in that of `COc1ccc(Nc2cc(C)c3cc(NC(=O)c4ccncc4)ccc3n2)cc1`, 2% (inactive).

Source of the values: PubChem BioAssay.
